Data published in PubChem BioAssay (NCATS).
Where “and” joins values, the source holds several entries; their conditions need not be identical. Equal entries are not always repeated. Results filed as inconclusive are left out. Entries that show only a call come without a potency. Values without a mark were called inactive. Calls of active or inactive are those of the source. The call rests on the fitted dose curve; in most records, active means well fitted curve in the direction sought with a large enough effect; inconclusive means small, poorly fitted or top-dose-only effect, or another doubt; inactive means no such curve, though single readings can be large; an effect the other way counts as inactive or inconclusive.

Columns and labels:
[1] = molecular target: Cytochrome P450 3A7 (Homo sapiens) (UniProt P24462); assay: Cytochrome P450 family 3 subfamily A member 7 (CYP3A7) small molecule antagonists: luciferase biochemical qHTS assay (AID 1963596); further: nearly all actives have a fitted effect of over 40% in size
In short: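 Biochemical CYP3A7 activity measured with P450-Glo system: luciferin formed from proluciferin substrate in NADPH-driven reaction (1 h, room temperature) after 10 min compound preincubation. Signal in relative luminescence units.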

[2] = Viability qHTS for spleen associated tyrosine kinase inhibitor (SYKi) naive MV4-11 cells (AID 1963823); further: nearly all actives have a fitted effect of over 40% in size; further: potency means the concentration at half of the fitted maximal effect
In short: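 In this viability screen, compounds acted on SYK inhibitor naive MV4-11 cells for three days (72 hr, 37 C). Remaining viable cells were measured by CellTiter-Glo luminescence following a 10 min room-temperature development.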

[3] = Viability qHTS for spleen associated tyrosine kinase inhibitor (SYKi) drug resistant MV4-11 cells (AID 1963824); further: nearly all actives have a fitted effect of over 35% in size; further: potency means the concentration at half of the fitted maximal effect
In short: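 SYK-inhibitor-resistant MV4-11 AML cells were seeded at 500 per well onto compound and cultured 72 hours (37 °C, 5% CO2). CellTiter-Glo was then added, and after 10 min at room temperature, luminescence gave viability.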

Cytochrome P450 3A7 (Homo sapiens), sequence (P24462 whole entry, looked up): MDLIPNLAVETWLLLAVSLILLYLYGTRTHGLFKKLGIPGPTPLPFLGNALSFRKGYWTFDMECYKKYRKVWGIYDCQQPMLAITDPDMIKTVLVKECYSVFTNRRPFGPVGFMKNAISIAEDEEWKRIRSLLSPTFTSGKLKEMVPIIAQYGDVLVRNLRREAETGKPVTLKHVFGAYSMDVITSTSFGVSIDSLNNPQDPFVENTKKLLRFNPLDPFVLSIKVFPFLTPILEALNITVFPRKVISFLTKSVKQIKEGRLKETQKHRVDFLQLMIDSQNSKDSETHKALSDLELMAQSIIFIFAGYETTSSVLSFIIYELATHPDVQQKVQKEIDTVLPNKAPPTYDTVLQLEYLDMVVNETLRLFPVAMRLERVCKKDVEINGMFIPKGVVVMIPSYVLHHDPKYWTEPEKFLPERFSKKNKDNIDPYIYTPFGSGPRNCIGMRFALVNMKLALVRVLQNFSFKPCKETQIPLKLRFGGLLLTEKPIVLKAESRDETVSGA

Which results are given for `CNS(=O)(=O)c1ccccc1Nc1nc(Nc2ccc(N3CCN(C)CC3)cc2OC)ncc1Br`?
Potency [1]: inactive; Potency [2]: 0.0184 µM (active); Potency [3]: 0.0326 µM (active)

For `O=C(O)c1n[nH]c2c1C[C@H]1C[C@@H]21`, which Potency [1] is on record?
The Potency was “inactive”.

And the Potency [2]?
The Potency was “inactive”.

And the Potency [3]?
Its Potency is “inactive”.

With `CC(C)[C@@H]1C(=O)N(S(C)(=O)=O)[C@@H]2CCN(C(=O)/C=C/CN3CCCCC3)[C@H]21` as the compound, how does the Potency [1] read?
Its Potency is “inactive”.

What about the Potency [2] of the same compound?
The Potency was “inactive”.

With `O=C(c1ccc(F)cc1)C1CCN(CCn2c(=O)nc3n(c2=O)CCCC3)CC1` as the compound, how does the Potency [1] read?
Its Potency is “inactive”.

And the Potency [2]?
The Potency was “inactive”.

What about the Potency [3] of the same compound?
The Potency was “inactive”.

For `Nc1c(CC(=O)O)cccc1C(=O)c1ccc(Br)cc1`, which Potency [1] is on record?
The Potency was “inactive”.

And the Potency [2]?
Its Potency is “inactive”.

And the Potency [3]?
Its Potency is “inactive”.

For `O=c1c(-c2ccccc2)c1-c1ccccc1`, which Potency [1] is on record?
Its Potency is “inactive”.

What about the Potency [2] of the same compound?
Its Potency is 23.7 µM (active).

For `CN(C)CCCNc1nc(CN2CCN(C(c3ccc(Cl)cc3)c3ccc(Cl)cc3)CC2)nc2ccccc12`, which Potency [1] is on record?
Its Potency is “inactive”.

What about the Potency [2] of the same compound?
Its Potency is 2.06 µM (active).

What about the Potency [3] of the same compound?
The Potency was 3.26 µM (active).

With `CC(C)(C)NCc1cc(Nc2ccnc3cc(Cl)ccc23)c2c(c1O)CCCC2` as the compound, how does the activity change, negative = inhibition [1] read?
The activity change, negative = inhibition was -5.38% [at 11.5 µM].

And the viability (% of control) [2]?
The viability (% of control) was 90.1% [at 0.588 µM].

What about the viability, % of control [3] of the same compound?
Its viability, % of control is 102% [at 0.588 µM].

Which Potency [1] does the source give for `CCCc1cc2c(N3CCN(C4=NCC(C)(C)S4)CC3)ncnc2s1` here?
Its Potency is “inactive”.

What about the Potency [2] of the same compound?
Its Potency is 8.2 µM (active).

And the Potency [3]?
Its Potency is 5.8 µM (active).

For `CCCCCCOC(=O)/N=C(\N)c1ccc(NCc2nc3cc(C(=O)N(CCC(=O)OCC)c4ccccn4)ccc3n2C)cc1`, which Potency [1] is on record?
The Potency was “inactive”.

What about the Potency [2] of the same compound?
Its Potency is 1.3 µM (active).

What about the Potency [3] of the same compound?
The Potency was 0.82 µM (active).

What does the source list for `COCCCNCC1COc2ccccc2O1` (stereo not given)?
Potency [1]: inactive; Potency [2]: inactive; Potency [3]: inactive

Which results are given for `CCC1(O)CC2c3cc(OC)c(OC)cc3CCN2CC1CC(C)C` (stereo not given)?
Potency [1]: inactive; Potency [2]: inactive; Potency [3]: inactive

What does the source list for `NC(Cc1c[nH]c2ccccc12)C(=O)NC(CCC(=O)O)C(=O)O` (stereo not given)?
Potency [1]: inactive; Potency [2]: 2.91 µM (active); Potency [3]: inactive

With `CC(O)(P(=O)(O)O)P(=O)(O)O` as the compound, how does the Potency [1] read?
The Potency was “inactive”.

What about the Potency [2] of the same compound?
The Potency was “inactive”.

And the Potency [3]?
Its Potency is “inactive”.

With `CCCCN(CCCC)CC(O)c1cc(Cl)cc2c1-c1ccc(Cl)cc1/C2=C/c1ccc(Cl)cc1` (stereo not given) as the compound, how does the Potency [1] read?
The Potency was “inactive”.

And the Potency [2]?
The Potency was 20.9 µM (active).

What about the Potency [3] of the same compound?
Its Potency is 18.8 µM (active).

Which results are given for `C=CC(=O)Nc1cc(Nc2nccc(-c3c[nH]c4ccccc34)n2)c(OC)cc1N(C)CCN(C)C`?
Potency [1]: inactive; Potency [2]: 0.411 µM (active); Potency [3]: 0.58 µM (active)

Which Potency [1] does the source give for `Nc1nc(N)c(N=O)c(OCC2CCCCC2)n1` here?
Its Potency is “inactive”.

What about the Potency [2] of the same compound?
The Potency was 6.51 µM (active) and 6.61 µM (active).

What about the Potency [3] of the same compound?
The Potency was 8.2 µM (active) and 8.33 µM (active).

Which results are given for `O=C(O)[C@@H]1C[C@H]2C[C@@H](CCc3nn[nH]n3)CC[C@H]2CN1`?
Potency [1]: inactive; Potency [2]: inactive; Potency [3]: inactive

For `CNC(=O)c1cc(Oc2ccc3nc(N[C@@H]4CCCC[C@H]4O)sc3c2)ccn1`, which Potency [1] is on record?
The Potency was “inactive”.

And the Potency [2]?
Its Potency is 13 µM (active).

What about the Potency [3] of the same compound?
Its Potency is 11.6 µM (active).

Which results are given for `O=C1N=C(N2CCOCC2)CN1c1ccc(Cl)cc1`?
Potency [1]: inactive; Potency [2]: inactive; Potency [3]: inactive

With `CCOCc1cc(OC)c(-c2ccc(C[C@H](NC(=O)c3c(F)cccc3F)C(=O)O)cc2)c(OC)c1` as the compound, how does the Potency [1] read?
Its Potency is “inactive”.

What about the Potency [2] of the same compound?
The Potency was “inactive”.

What about the Potency [3] of the same compound?
Its Potency is “inactive”.

Which results are given for `COC(=O)C(Cc1ccc(OCCn2c(=O)sc3cc(C(=O)c4ccccc4)ccc32)cc1)C(=O)OC`?
Potency [1]: inactive; Potency [2]: 23.1 µM (active); Potency [3]: 18.4 µM (active)

With `CC(C)c1noc(C2CCN(c3ncnc(Nc4ccc(S(C)(=O)=O)cc4F)c3[N+](=O)[O-])CC2)n1` as the compound, how does the Potency [1] read?
The Potency was “inactive”.

What about the Potency [2] of the same compound?
Its Potency is “inactive”.

What about the Potency [3] of the same compound?
Its Potency is “inactive”.

Which Potency [1] does the source give for `CN(C)C/C=C/C(=O)Nc1cccc(C(=O)Nc2ccc(Nc3nccc(-c4cccnc4)n3)cc2)c1` here?
The Potency was “inactive”.

What about the Potency [2] of the same compound?
The Potency was 0.184 µM (active).

What about the Potency [3] of the same compound?
The Potency was 0.461 µM (active).

What does the source list for `COc1cc(CCc2cc(NC(=O)c3ccc(N4CC(C)NC(C)C4)cc3)n[nH]2)cc(OC)c1` (stereo not given)?
Potency [1]: inactive; Potency [2]: 0.82 µM (active); Potency [3]: 1.03 µM (active)

Which Potency [1] does the source give for `Cn1cc(-c2cnc3ccc4ccc(CS(=O)(=O)NCc5ccccn5)cc4c(=O)c3c2)cn1` here?
Its Potency is “inactive”.

What about the Potency [2] of the same compound?
The Potency was 14.6 µM (active).

And the Potency [3]?
Its Potency is 11.6 µM (active).

With `CCCCNC(=O)[C@@H]1Cc2ccccc2N1C(=O)[C@@H](N)CC` as the compound, how does the Potency [1] read?
The Potency was “inactive”.

What about the Potency [2] of the same compound?
Its Potency is “inactive”.

And the Potency [3]?
Its Potency is “inactive”.

Which results are given for `CN(C)S(=O)(=O)c1ccc(NC(=S)N2CCC(C(O)(c3ccccc3)c3ccccc3)CC2)cc1`?
Potency [1]: inactive; Potency [2]: 16.4 µM (active); Potency [3]: 18.4 µM (active)

With `C[C@@H](O)[C@H](NC(=O)c1ccc(C#Cc2ccc(CN3CCOCC3)cc2)cc1)C(=O)NO` as the compound, how does the Potency [1] read?
The Potency was “inactive”.

What about the Potency [2] of the same compound?
The Potency was 23.1 µM (active).

What about the Potency [3] of the same compound?
The Potency was 23.1 µM (active).

Which Potency [1] does the source give for `FC(F)(F)c1nnc2c(Sc3ccccc3)nc3ccc(Cl)cc3n12` here?
Its Potency is “inactive”.

What about the Potency [2] of the same compound?
Its Potency is 1.46 µM (active).

And the Potency [3]?
The Potency was 0.731 µM (active).

With `CNC(=O)Nc1ccc(OC)c(NC(=O)NC(=O)c2cc(F)c(F)cc2Cl)c1` as the compound, how does the Potency [1] read?
Its Potency is “inactive”.

What about the Potency [2] of the same compound?
The Potency was “inactive”.

And the Potency [3]?
Its Potency is “inactive”.

With `CN1CCN(C(=O)CN[C@@H]2C[C@H]2c2ccc(OCc3ccccc3)cc2)CC1` as the compound, how does the Potency [1] read?
The Potency was “inactive”.

And the Potency [2]?
The Potency was 25.9 µM (active).

What about the Potency [3] of the same compound?
The Potency was 25.9 µM (active).

For `CC(C)(C)C1CCN(C(=O)n2ncc(C(O)(c3ccccc3)c3ccccc3)n2)CC1`, which Potency [1] is on record?
The Potency was “inactive”.

And the Potency [2]?
Its Potency is 20.6 µM (active).

And the Potency [3]?
Its Potency is 8.2 µM (active).

Which results are given for `CC(=O)N1CCN(NC(=O)c2ccc(F)cc2)CC1`?
Potency [1]: inactive; Potency [2]: inactive; Potency [3]: inactive
